Reference: PubChem BioAssay (NCATS)
Results filed as inconclusive are left out. A call without a number means that no potency is given here. Unmarked numbers belong to inactive results. Active and inactive are the calls of the source. Calls come from the whole dose curve; as a rule, active = well fitted inhibition curve with a large enough effect; inconclusive = small, poorly fitted or top-dose-only effect; inactive = flat fitted curve, though single readings scatter. Where a SMILES comes first, the peptide text is derived from it. [ ]: non-standard residue; d: D form. Hyp = O=C(O)[CH]1C[CH](O)CN1; Phe(ol) = N[CH](CO)Cc1ccccc1; Iva = CC[C](C)(N)C(=O)O; Aib = CC(C)(N)C(=O)O

Molecular target: Calcium and integrin-binding protein 1 (Homo sapiens) (UniProt Q99828)
Test: Primary qHTS for Identification of Calcium Integrin Binding Protein 1 (CIB1) Competitor (AID 1508620); for activity change, negative = inhibition: top concentration of the series differs between compounds
Settings: CIB1-GST / FITC-alphaIIb peptide fluorescence polarization; series mostly up to 114 µM
How it was run: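 Fluorescence polarization competition: GST-tagged CIB1 (1 uM final) preincubated with compound 15 min at room temperature, then FITC-labelled alphaIIb peptide (100 nM final) added. After 15 min at room temperature, polarization read at Ex 480/Em 540.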
Potency is the fitted concentration of half-maximal effect.

Sequence of Calcium and integrin-binding protein 1 (Homo sapiens) (Q99828 whole entry, looked up): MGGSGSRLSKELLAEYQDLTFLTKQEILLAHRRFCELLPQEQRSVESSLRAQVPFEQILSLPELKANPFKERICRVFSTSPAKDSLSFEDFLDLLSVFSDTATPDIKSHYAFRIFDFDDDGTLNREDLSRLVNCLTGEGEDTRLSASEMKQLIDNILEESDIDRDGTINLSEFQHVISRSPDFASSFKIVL

| SMILES | Potency | activity change, negative = inhibition |
| --- | --- | --- |
| CCN(CC)C(=O)C(c1ccccc1)N1CCN(c2ccc(NC(=O)c3ccccc3-c3cccnc3)cc2F)CC1 (centres undefined) | inactive | – |
| Cc1cc(C(C)Nc2ccccc2C(=O)O)c2nc(N3CCOCC3)cc(=O)n2c1 (centres undefined) | inactive | – |
| C=C1[C@H]2CC[C@H](C(=O)O)[C@@]23CC[C@H](C3)C1(C)C | inactive | – |
| Cc1nc(Nc2cnn(C3CCNCC3)c2)nc2c1N(C)C(=O)c1cc3ccccc3cc1N2C | inactive | – |
| C/C=C/CCC1Cc2cc(O)c(CCCC)c(O)c2C(=O)O1 (centres undefined) | inactive | – |
| C/C=C(/C=C(C)/C=C/C=C/C=C(\C)C(=O)C12OC1C(O)(CCO)NC2=O)C(=O)OC (centres undefined) | inactive | – |
| CC(=O)OC(C)(C)/C=C/C(=O)C(C)(O)C1C(O)CC2(C)C3CC=C(C(C)(C)C(=O)O)C(CC(=O)O)C3(C)C(=O)CC12C (centres undefined) | inactive | – |
| C[C@@H]1O[C@@H](O[C@H]2[C@H](OC(=O)[C@]34CCC(C)(C)C[C@H]3C3=CCC5[C@@]6(C)C[C@H](O)[C@H](O[C@@H]7O[C@H](CO)[C@@H](O)[C@H](O)[C@H]7O)[C@](CO)(C(=O)O)C6CC[C@@]5(C)[C@]3(C)C[C@H]4O)OC[C@H](O)[C@@H]2O)[C@H](O)[C@H](O)[C@H]1O[C@@H]1OC[C@@H](O)[C@H](O[C@@H]2OC[C@](O)(CO)[C@H]2O)[C@H]1O (some centres undefined) | – | 3.47% [at 12.4 µM] |
| CCC(=C(c1ccc(OCCN2CCCC2)cc1)c1ccc(OCCN2CCCC2)cc1)c1ccccc1 | inactive | – |
| CCC(C)/C=C(C)/C=C/C1=CC2=C(Cl)C(=O)C(C)(OC(C)=O)C(=O)C2(O)C(OC)O1 (centres undefined) | inactive | – |
| CCC(C)C(=O)OC12C(OC(C)=O)C(C)C3(O)C(C=C(CO)CC4(O)C(=O)C(C)=CC43)C1C2(C)C (centres undefined) | inactive | – |
| COC1CC(=O)C23C(=O)NC(CC(C)C)C2C(C)C(C)=CC3/C=C(\C)CCCC1O (centres undefined) | inactive | – |
| O=S(=O)(Nc1ccccc1N1CCCCC1)c1ccc(Cl)s1 | inactive | – |
| C=C1C(=O)O[C@@H]2C[C@H](C)[C@@H]3CC(=O)[C@H](O)[C@@]3(C)C[C@H]12 | inactive | – |
| Nc1ncnc2c1nc(Cl)n2C1OC2COP(=O)(O)OC2C1O (centres undefined) | inactive | – |
| O=C(Nc1cnc(Cl)nc1)c1ccc(F)c(F)c1 | inactive | – |
| CC1CCCC(O)CCC/C=C/c2cc(OS(=O)(=O)O)cc(O)c2C(=O)O1 (centres undefined) | inactive | – |
| CC(=O)O[C@@H]1[C@@H](OC(C)=O)[C@H](C)O[C@@H](O[C@H]2[C@@H]3C=CO[C@@H](O[C@@H]4O[C@H](CO)[C@@H](O)[C@H](O)[C@H]4O)[C@@H]3[C@@]3(CO)O[C@@H]23)[C@@H]1OC(=O)/C=C/c1ccccc1 | inactive | – |
| O[C@@](Cc1ncc(CC2(C(F)(F)F)CC2)[nH]1)(c1ccc(-n2cccn2)cc1)C(F)(F)F | inactive | – |
| CC(C)(O)C1CC(=O)C2(C)C(CCC3(C)C(c4ccoc4)OC(=O)C4OC432)C12CCC(=O)OC2 (centres undefined) | inactive | – |
| CC(C)C[C@@H]1NC(=O)[C@@H]2C[C@@]34C[C@@H]5[C@@]6(C)CCCC(C)(C)C6CC[C@@]5(C)N(c5ccccc53)[C@H]4N2C1=O (some centres undefined) | inactive | – |
| Cc1cc(-c2ncc(-c3cccnc3)cc2/C=C/c2ccccc2)cnc1-c1cccnc1 | inactive | – |
| C[C@@H](O[C@H]1OCCN(Cc2nn(P(=O)(O)O)c(=O)[nH]2)[C@H]1c1ccc(F)cc1)c1cc(C(F)(F)F)cc(C(F)(F)F)c1 | inactive | – |

| SMILES | Potency | activity change, negative = inhibition |
| --- | --- | --- |
| CC[C@@H]1C[C@]1(NC(=O)[C@@H]1C[C@@H]2CN1C(=O)[C@H](C(C)(C)C)NC(=O)OCC(C)(C)CCCCc1cccc3c1CN(C3)C(=O)O2)C(=O)NS(=O)(=O)C1CC1 | inactive | – |
| CCc1c[nH]c2ncnc(N3CC[C@](N)(CNC(=O)c4ccc(F)cc4F)C3)c12 | inactive | – |
| CC(C)CC(=O)c1c(O)cc2c(c1O)C(CC(C)C)C1=C(O2)C(C)(C)C(=O)C(C)(C)C1=O (centres undefined) | inactive | – |
| CC(=O)OC1C(=O)C2C3OCC4=C3[C@@](C)(CC[C@@H]4O)CC[C@]2(C)[C@H]1C(C)C (some centres undefined) | inactive | – |
| C=C1C(=O)OC2CC(C)C(CCC(C)O)=CCC12 (centres undefined) | inactive | – |
| CC(NCCCc1cccc(C(F)(F)F)c1)c1cccc2ccccc12 (centres undefined) | inactive | – |
| CC(O)(C(=O)O)C1CCC2(C)C1CCC1(C)C2CCC2C3(C)CCC(O)C(C)(COC4OC(CO)C(O)C(O)C4O)C3CCC21C (centres undefined) | inactive | – |
| CCCn1cc2c(nc(NC(=O)Nc3ccc(OC)cc3)n3nc(-c4ccco4)nc23)n1 | inactive | – |
| CC(=O)OC1CC(O)(C(C)C)C2C(OC(=O)c3ccc(O)cc3)C=C(C)C(=O)CC12C (centres undefined) | inactive | – |
| COC1=CC(=O)C[C@@H](C)[C@@]12Oc1c(Cl)c(OC)cc(OC)c1C2=O | inactive | – |
| CN(C)CCC(CSc1ccccc1)Nc1ccc(S(=O)(=O)NC(=O)c2ccc(N3CCN(Cc4ccccc4-c4ccc(Cl)cc4)CC3)cc2)cc1[N+](=O)[O-] (centres undefined) | inactive | – |
| CC(=O)Nc1cccc(-c2csc(Nc3cc(C)ccn3)n2)c1 | inactive | – |
| COc1cc2nc(N3CCN(C(=O)c4ccco4)C4CCCCC43)nc(N)c2cc1OC (centres undefined) | inactive | – |
| COc1ccc(S(=O)(=O)Nc2cc(Cl)cc(Cl)c2OC)cc1N1CCNCC1 | inactive | – |
| CCCc1cc(C)[nH]c(=O)c1CNC(=O)c1cc(-c2ccc(N3CCN(C(C)C)CC3)nc2)cc2c1cnn2C(C)C | inactive | – |
| CC(C)(C)[C@H](NC(=O)c1ccc(N)c(Cl)c1)C(=O)N1CCC[C@H]1C(=O)N[C@H](C#N)CC(=O)O | inactive | – |
| CCCCNc1ncc(-c2ccc(CN3CCOCC3)cn2)c(NC2CCC(O)CC2)n1 (centres undefined) | inactive | – |
| Cc1[nH]c2ccccc2c1CCNCc1ccc(/C=C/C(=O)NO)cc1 | inactive | – |
| CC[C@H]1OC(=O)[C@H](C)[C@@H](O[C@H]2C[C@@](C)(OC)[C@@H](O)[C@H](C)O2)[C@H](C)[C@@H](O[C@H]2O[C@H](C)C[C@H](N(C)C)[C@H]2O)[C@](C)(O)C[C@@H](C)C(=O)[C@H](C)[C@@H](O)[C@]1(C)O | inactive | – |
| C=C(C)C(=O)O[C@H]1[C@H]2C(=C)C(=O)O[C@@H]2/C=C(\CO)CC/C=C(/C=O)[C@@H]1O | inactive | – |
| Nc1nc(Cl)nc2c1ncn2C1OC(CO)C(O)C1F (centres undefined) | inactive | – |
| COc1ccccc1C(=O)Nc1cc2c(cc1N1CCCC1)n(C)c(=O)n2C | inactive | – |
| CCC(C)(NC(=O)C(CCC(N)=O)NC(=O)C1CC(O)CN1C(=O)C(C)(C)NC(=O)C(C)(C)NC(=O)C(CC(C)C)NC(=O)CNC(=O)C(NC(=O)C(C)(C)NC(=O)C(C)(C)NC(=O)C(C)(C)NC(=O)C(Cc1ccccc1)NC(C)=O)C(C)C)C(=O)N1CC(O)CC1C(=O)NC(C)(C)C(=O)NC(CO)Cc1ccccc1 (centres undefined) (Ac-F[Aib][Aib][Aib]VGL[Aib][Aib][Hyp]Q[Iva][Hyp][Aib][Phe(ol)]; configuration not given here) | – | 1.74% [at 12.4 µM] |

| SMILES | Potency | activity change, negative = inhibition |
| --- | --- | --- |
| NS(=O)(=O)c1ccc(NC(=O)Nc2ccc(F)cc2)cc1 | inactive | – |
| C=C1C(=O)OC2/C=C(\CO)CC/C=C(\C=O)C(OC)C(OC(=O)C(C)CC)C12 (centres undefined) | inactive | – |
| C=C1C(=O)OC2C1CCC1(C)C(O)CC=C(C)C21 (centres undefined) | inactive | – |
| COc1ccc2cc3c(NC(=O)c4ccco4)nn(C)c3nc2c1 | inactive | – |
| C=C(C)[C@@H]1CC[C@]2(C(=O)O)CC[C@]3(C(=O)O)[C@H](CCC4[C@@]5(C)CCC(=O)C(C)(C)C5CC[C@]43C)C12 (some centres undefined) | inactive | – |
| Cn1cc(-c2ccc3c(c2)CCN3C(=O)Cc2cccc(C(F)(F)F)c2)c2c(N)ncnc21 | inactive | – |
| CC12CCC3C1C(c1c(cc(O)c(C(=O)c4ccccc4)c1O)O2)C3(C)C (centres undefined) | inactive | – |
| Cc1ccc(-c2cn3c4c(sc3n2)CCCC4)cc1 | inactive | – |
| COC(=O)/C=C/C=C/C(=O)OC1C=C2COC(=O)C2(O)C2(C)CCCC(C)(C)C12 (centres undefined) | inactive | – |
| C/C=C(/C)C(=O)O[C@@H]1C[C@@H](OC(=O)CC(C)C)C2(C)C3C(=O)C=C(C)C2C3C1(C)C (some centres undefined) | inactive | – |
| CC(=O)C1=C(O)C=C2Oc3c(C(C)=O)c(O)c(C)c(O)c3[C@]2(C)C1=O | inactive | – |
| C=C1C(=O)OC2CC(C)=C(C(C)CCCOC(C)=O)C(OC(=O)CC(C)CC)C12 (centres undefined) | inactive | – |
| CN1CCN(C2=Nc3ccccc3Nc3ccc(Cl)cc32)CC1 | inactive | – |
| COc1ccc(C2Oc3c(OC)cc(CCCO)cc3C2COC2OC(CO)C(O)C(O)C2O)cc1OC (centres undefined) | inactive | – |
| C/C=C(\C)[C@@H]1C(C)=C[C@@H]2[C@H]([C@@H]1/C=C/C=C/C(=O)O)[C@@H](C)CC[C@@H]2O | inactive | – |
| COc1cc2ncnc(Nc3ccc(F)c(Cl)c3)c2cc1O | inactive | – |
| CC(C)=CCCC1(C)/C=C/C(OC(=O)C=C(C)C)C(C)(O)/C=C/C(=O)/C(CO)=C\C1 (centres undefined) | inactive | – |
| C=CC(C)(O)CC/C=C(/C)COC(=O)C(C)C1CCC(C)(C=C)O1 (centres undefined) | inactive | – |
| COc1c(F)cccc1C(=O)N1C[C@@H](C)CC[C@H]1CNc1ccc(Br)cn1 | inactive | – |
| CC(C)=CCC[C@](C)(O[C@@H]1O[C@H](CO[C@@H]2OC[C@@H](O)[C@H](O)[C@H]2O)[C@@H](O)[C@H](O)[C@H]1O)[C@H]1CC[C@]2(C)[C@@H]1[C@H](O)C[C@@H]1[C@@]3(C)CC[C@H](O[C@@H]4O[C@H](CO)[C@@H](O)[C@H](O)[C@H]4O)C(C)(C)[C@@H]3CC[C@]12C | inactive | – |
| CC1CCCC[C@H]2C(=O)C=C[C@H](O)[C@@H]2CC(=O)O1 (some centres undefined) | 28.2 µM (active) | – |
| CC(=O)OC[C@]12[C@H](OC(C)=O)[C@H](OC(=O)c3ccccc3)[C@@H]3[C@@H](OC(C)=O)[C@]1(OC3(C)C)[C@H](C)C[C@H](OC(C)=O)[C@@H]2OC(=O)c1ccccc1 | inactive | – |
| CN(CC1COCCO1)S(=O)(=O)Nc1ccc2ccc3ncc(-c4cnn(C)c4)cc3c(=O)c2c1 (centres undefined) | inactive | – |
